The panel holds about 83,000 compounds, 20% with a hit somewhere; the sample as a whole holds those more often.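 Percent growth is the endpoint: 0 to 100 indicates growth inhibition (40 means 60% inhibition), 0 means no net growth, and negative values indicate cell death.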 Unmarked numbers belong to inactive results. Active and inactive are the calls of the source. Rule for the calls: active = growth percent below 10; inactive = the rest.
System: A549/ATCC NSCLC
Assay: NCI-60 one-dose screen, 48 h (100 = growth as untreated, 0 = no growth, -100 = all killed)
Conditions: 10 µM unless noted

Row | SMILES | growth
1 | Nc1cc(NN=C(c2ccc(O)cc2)c2ccc(O)cc2)c([N+](=O)[O-])cc1[N+](=O)[O-] | -49.6% (active)
2 | CSc1nc2c(c(=O)n1C)C1(C(=O)N(Cc3ccccc3)c3ccccc31)c1c(nc(SC)n(C)c1=O)N2 | 68.5%
3 | NNC(=O)c1ccc(C(=O)NN)cc1 | 100%
4 | COc1cc(Cl)cc(-c2nn(C(=O)NS(=O)(=O)c3ccccc3)cc2-c2ccncc2)c1 | 78.5%
5 | CCN(CC)CC(C)Nc1ccc(C)c2sc3ccccc3c(=O)c12 (stereo not given) | 32.7%
6 | COc1ccc2c3ccnc(C(F)(F)F)c3n(CCCCN)c2c1 | 77%
7 | COc1ccc(C2CC(c3cc(OC)c(OC)c(OC)c3)=NN2C(C)=O)cc1OCC(=O)Nc1nc2ccc(C(F)(F)F)cc2s1 (stereo not given) | 50.5%
8 | COC(=O)C(=Cc1ccccc1[N+](=O)[O-])C(=O)OC | 44.2%
9 | C=CCCCCOc1ccccc1-c1cnc(OCCCCC=C)n1C | 50.3%
10 | O=C(O)c1cccc(CN2CCN(c3cc4c(cc3F)c(=O)c(C(=O)O)cn4C3CC3)CC2)c1O | 99.5%
11 | Cc1cc(C)c(O)c(CNCCCCCCNCc2cc(C)cc(C)c2O)c1 | 32%
12 | Cc1cnc(N)nc1OCC(C)(C)CNC(=O)c1cccc(-c2ccc(S(=O)(=O)Nc3ccc4c(c3)N(C(=O)C3CC3)CCC4)cc2)c1 | 49.9%
13 | CCOc1cc(NC(=O)c2ccccc2)c(OCC)cc1N | 115%
14 | CCN(CC)c1ccc(/C=C/c2ccc3cc(C)ccc3[n+]2CC)cc1 | 8.77% (active)
15 | O=C1COCCN1c1ccc(NCc2cn(Cc3ccccc3)c3ccccc23)cc1 | 81.4%
16 | c1nc(N2CCOCC2)c2[nH]ccc2n1 | 99.9%
17 | O=C(Nc1cccc2cccnc12)c1cc(C(=O)c2ccc(Cl)cc2)n2ccc(-c3ccncc3)cc12 | 99.1%
18 | COc1cc2c(c(OC)c1)C1c3cc(OC)ccc3NC(=O)N1CC2 (stereo not given) | 67.2%
19 | CC[C@]1(O)CC2CN(CCc3c([nH]c4ccccc34)[C@@](C(=O)OC)(c3cc4c(cc3OC)N(C=O)[C@H]3[C@@](O)(C(=O)OC)[C@H](OC(C)=O)[C@]5(CC)C=CCN6CC[C@]43[C@@H]65)C2)C1 (stereo not given in full) | 16.7%
20 | CC(C)C1=NOC(=O)C1=Cc1cn(-c2ccco2)nc1-c1ccccc1 | 99.2%
21 | COC(=O)[C@H](CC(C)C)NC(=O)NC(=O)NC(=O)CI | 98.2%
22 | O=C1NC(=O)C(Cc2ccc(OCc3ccc(-c4cc(F)c(F)c(F)c4)cc3)cc2)S1 (stereo not given) | 73.2%
23 | NC(=O)CC1C=CCC1 (stereo not given) | 80.1%
24 | CC(C)C1=NOC(=O)C1=Cc1cn(-c2ccccc2)nc1-c1ccccc1 | 88.8%
25 | COc1ccc2c(c1)c(-c1noc(C(=O)c3cn(C)c4ncc(Br)cc34)n1)cn2C | 28.1%
26 | C#C[C@]1(O)CC[C@H]2[C@@H]3CC=C4c5nc(Nc6ccccn6)sc5CC[C@]4(C)[C@H]3CC[C@@]21C | 14.5%
27 | O=C1CN(Cc2ccc(C(=O)NO)cc2)C(=O)[C@@H](Cc2ccccc2)N1 | 96.4%
28 | COC(=O)[C@]1(C)CC[C@]2(C)CC[C@]3(C)C(=CC(=O)[C@@H]4[C@@]5(C)CCC(=O)NC(C)(C)[C@@H]5CC[C@]43C)[C@@H]2C1 | 9.53% [100 µM] (active)
29 | O=C(CSc1nc2ccc([N+](=O)[O-])cc2[nH]1)Nc1cccc(Cl)c1 | 28.9%
30 | CCn1cc(-c2ccnc(NCCNS(=O)(=O)c3cccc4ccccc34)c2)c(-c2cccc(O)c2)n1 | 103%

From PubChem BioAssay (NCI)
